# Data reported in ChEMBL document CHEMBL4513216, “Probing the Open Global Health Chemical Diversity Library for Multistage-Active Starting Points for Next-Generation Antimalarials” (ACS Infect Dis, 2020).
# Out of some 69,000 compounds screened, about 8,600 (12%) showed an effect of 50% or more. For the sample, strong results were picked, then their nearest neighbours and some compounds at random.
# Tested on: Plasmodium berghei
# Test: Screen against P. berghei liver stage (PbLuc), transformed with Luciferase, at 10uM
# Type: functional, HepG2
# Settings: tested at 10 uM
row,Compound,INHIBITION
1,COc1cc(N2C[C@@H]3COC[C@]3(COCc3cccc(C)n3)C2)ncn1,63.7%
2,Cc1ccn(-c2ccccc2NCc2scnc2C)n1,58.3%
3,COc1ccc(CNc2nncs2)cc1F,8.05%
4,CC(C)Oc1ccc2c(NC(=O)CN(C)C)nn(CC(F)(F)F)c2c1,42.3%
5,Cc1nn(C)cc1C(=O)NCc1cc(N(C)C)nc2ccccc12,-17.8%
6,CCCNC(=O)Cn1c(-n2nc(C)cc2C)nc(CCC)cc1=O,54.2%
7,Fc1ccc(CCN2CCC(c3nnc(-c4cccnc4)o3)CC2)cc1,35.3%
8,CCc1oc(C(=O)N[C@@H]2c3ccccc3C[C@@H]2O)cc1C,12.9%
9,Cc1cncc(NC(=O)c2ccc(CN3CC[C@H](O)C3)cc2)c1,87.5%
10,CC(C)Cc1nc(CN2CCN(CC(O)c3ccccc3)CC2)no1 (stereo not drawn),23.5%
11,CCC(C)c1csc(NC(=O)c2sc(-c3nnc[nH]3)nc2C)n1 (stereo not drawn),37.8%
12,CN(Cc1ccccn1)C1COC2(CCN(Cc3cccnc3)CC2)C1 (stereo not drawn),38.1%
13,NC(=O)C1CCN(C(=O)NCc2ccccc2-n2cccn2)C1 (stereo not drawn),0.914%
14,Cc1cc2c(cc1Cl)C=CC1(CCN(CC(=O)NC3CCCC3)CC1)O2,80%
15,O=C(NCC1CCOCC1)[C@@H]1CC[C@@H]2[C@@H](CCN2Cc2ccncc2)O1,-54.7%
16,Cc1nn(C)c(C)c1C1CCCN1C(=O)CCCNc1ncccn1 (stereo not drawn),-16%
17,Cc1ccc(OCC(=O)N2CCOCC(O)(CN3CCCC3)C2)cc1C (stereo not drawn),37.9%
18,Cn1cnnc1C1CCN(C(=O)c2cc3c(s2)CCC3)CC1,9.14%
19,Cc1nn(C)c(C)c1NC(=O)c1cccc(CN2C[C@H]3CC[C@@H](C2)N3)c1,16%
20,COc1ccc(C(NC(=O)NCc2nnc3n2CCC3)C2CC2)cc1 (stereo not drawn),50.4%
21,COCCN(Cc1cnn(C)c1)C(=O)C1COc2c(cccc2OC)C1 (stereo not drawn),22.3%

row,Compound,INHIBITION
1,Cn1ccnc1CN1CCC(CCCc2ccccn2)(C(N)=O)CC1,-20.6%
2,CN(C)C(=O)CCc1cncc(C2CCCN2Cc2ccccn2)n1 (stereo not drawn),-1.85%
3,COCC(=O)NCC1(COc2cnccn2)C[C@@H](O)[C@@H](O)C1 (stereo partly drawn),7.31%
4,c1ccc(COC[C@@H]2CCC[C@]23CN(Cc2nccs2)CCO3)nc1,74.2%
5,COC1CN(C(=O)COC(C)=O)CCC(=O)N(C)c2ccccc21 (stereo not drawn),20.7%
6,Cn1ncc2c1CCCC2NCc1ccc(Br)s1 (stereo not drawn),35.3%
7,O=c1c(S(=O)(=O)N2CCCC2)cccn1Cc1ccccc1Cl,29.6%
8,CCn1cc(CN2CCCCC2CCn2ccnc2C)cc1C#N (stereo not drawn),29.2%
9,Cc1cc2cc(CNC3CCN(CC4CCOC4)CC3)oc2cc1C (stereo not drawn),48.5%
10,COc1c(C2CCCN2CC(=O)N(C)c2nccs2)c(C)nn1C (stereo not drawn),8.7%
11,Cc1nnc(N2CCc3cncnc3C2)c(C#N)c1C,-5.08%
12,O=C(NCC1CC1)c1cc2c(s1)CCN2C(=O)c1cccnc1,-26.1%
13,CNc1nc(C2CCCN(C(=O)C(C)(C)OC)C2)nc2c1CN(C)CC2 (stereo not drawn),-12.9%
14,Cc1[nH]ccc1C(=O)N1CCCC(c2ccc(C(=O)O)cc2)C1 (stereo not drawn),2.7%
15,Cc1cc(C)cc(N2CC(c3nnc(N)s3)CC2=O)c1 (stereo not drawn),-11.4%
16,O=C(NCC1CC1)[C@H]1C[C@@H]2CCN(Cc3ccc4c(c3)OCO4)C[C@@H]2O1,30.4%
17,COCCC(=O)NC(C)(C(N)=O)c1cccc(Cl)c1 (stereo not drawn),26.4%
18,Cc1nn(C)cc1CN1CCCC(n2c(=O)oc3ccccc32)C1 (stereo not drawn),43.35%
19,Cc1csc(C2CCCCN2C(=O)c2cc(Cl)c[nH]2)n1 (stereo not drawn),-19.4%
20,CN(C)c1cc(CNCc2cccc3c2OCCO3)ccn1,52.1%
21,Cc1ncccc1CNc1ccc(OCCO)nc1,-89.9%

row,Compound,INHIBITION
1,Cc1ccc(CN2CCC[C@]3(C(=O)O)CN(C)C[C@@H]3C2)s1,6.79%
2,CCN(C)C(=O)NCC1(CN2CCOCC2)CCCCC1,5.76%
3,CCN1CCn2c(C)cnc2C12CCN(C(=O)C(C)C)CC2,-40.5%
4,CCN1CCOC(CNCc2cnc(C(C)(C)C)s2)C1 (stereo not drawn),46.5%
5,Cc1cc(N2CCN(C(=O)[C@@H]3C[C@H]4C=C[C@@H]3C4)CC2)nc2ccccc12,-13.2%
6,Cc1cnn(CC2CCCCN2CC(=O)Nc2nc(C)cs2)c1 (stereo not drawn),33.8%
7,CCn1ccnc1CN1CCCC1c1c(C)nn(C)c1OC (stereo not drawn),65.4%
8,Cc1cnc(N2C(=O)CSC2c2ccc(N(C)C)cc2)s1 (stereo not drawn),39.9%
9,Cc1ccc(CNC(=O)Nc2nncs2)cn1,27.4%
10,Cc1c[nH]c(C2CCCN(Cc3cccc(C(=O)O)c3)C2)n1 (stereo not drawn),6.26%
11,Cc1cccc(CN2CCCC3(CCN(CC4CCCO4)CC3)C2)n1 (stereo not drawn),53%
12,CC(C)c1csc(C2CCCN(C(=O)c3ccc(=O)n(C)c3)C2)n1 (stereo not drawn),52.6%
13,CC(NC(=O)N1CCC(CC(N)=O)CC1)c1csc2ccccc12 (stereo not drawn),27.7%
14,Cc1ccc(NCc2ncc(C(C)(C)C)o2)c(Cl)c1,-26.2%
15,CC(C)(C)c1n[nH]c(C2CN(C(=O)c3csnn3)CCO2)n1 (stereo not drawn),11.1%
16,O=C(CCn1cccn1)N1CCSCC1,4.55%
17,CC(c1cccnc1)N(C)Cc1ccccn1 (stereo not drawn),70.4%
18,Cc1noc(CCNC(=O)NCc2ccc(OC3CCCC3)cc2)n1,-33.4%
19,O=C(C1CCC1)N1CC[C@H](O)[C@@H]1Cc1cccnc1,32.1%
20,CC(C)n1[nH]c(=O)c2c1NC(=O)CSC2c1ccc(OCC(N)=O)cc1 (stereo not drawn),6.83%
21,Cc1ccc(N2CC3(COCCN(Cc4cnn(C)c4)C3)OCC2=O)s1 (stereo not drawn),31.7%
